The text below walks through data of PubChem BioAssay AID504444 (National Center for Advancing Translational Sciences (NCATS), 2011).

The campaign covered roughly 360,000 compounds. About 7,500 (2.1%) were called active. About 20% were inconclusive and are not listed. This excerpt belongs to a sample that is enriched for actives. Unmarked numbers belong to inactive results. Calls come from the whole dose curve; as a rule, active = well fitted inhibition curve with a large enough effect; inconclusive = small, poorly fitted or top-dose-only effect, or effect the other way; inactive = flat fitted curve, though single readings scatter.
% is set by controls: 0 for no effect and ±100 for the full control effect; potency is the fitted concentration of half-maximal effect.

This experiment in a line: Nrf2 qHTS screen for inhibitors. Note: nearly all actives have a fitted effect of over 60% in size. As to conditions: A549 ARE-Fluc reporter, luciferase luminescence, 18-24 h; series mostly up to 46 µM; activity change, negative = inhibition: at the top concentration. In short, it runs like this:
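Quantitative HTS in A549 cells stably bearing an antioxidant response element-firefly luciferase construct. Inhibition of Nrf2-driven transcription was scored by luminescence after 18-24 h of compound exposure at 37 °C.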
In general terms: qHTS replaces the single test concentration by a dilution series.
Take `COc1ccc(-c2nc(Cn3c(=O)cc(C)c4c(C)nn(-c5ccccc5)c43)c(C)o2)c(OC)c1`: the “activity change, negative = inhibition” value is 16.5%.

Turning to `CCOC(=O)c1cc(NC(=O)c2ccc(F)cc2)c(=O)n2c1oc1ccccc12`, the “activity change, negative = inhibition” value was -17.2%.

With `Cc1ccc(S(=O)(=O)c2c(COC(=O)c3cccc(Cl)c3)c(-c3ccccc3)nn2C)cc1`, the “activity change, negative = inhibition” value is 4.27%.

As for `Clc1ccc(CSc2nncn3c2cc2occc23)cc1`, the “activity change, negative = inhibition” value was -25.8%.

As to `Brc1c(CSc2nncc3ccccc23)nc2ccccn12`, the Potency is 8.2 µM (active).

Take `CCCCCCn1nnc2sc(-c3ccccc3)cc2c1=O`: the “activity change, negative = inhibition” value was 12.6%.

As for `Cc1cccc(NS(=O)(=O)c2ccc(C)c(C(=O)NCC(c3ccccc3)N(C)C)c2)c1` (stereo not drawn), the “activity change, negative = inhibition” value is -21.8%.

Take `O=C(O)c1ccc(CSc2nc3cccnc3n2Cc2cccc(F)c2)cc1`: the “activity change, negative = inhibition” value was -5.55%.

Turning to `CSc1nc(-c2ccccc2)nc(C(Cl)Cl)n1`, the Potency is 23.1 µM (active).

With `O=C(CCC(=O)c1ccccc1)NCc1cccc(C(F)(F)F)c1`, the “activity change, negative = inhibition” value was 3.64%.

Turning to `O=C(COc1ccccc1F)NNC(=O)c1cc(Br)ccc1Cl`, the “activity change, negative = inhibition” value is 2.26%.

For the compound `CCOC(=O)C1=C(CN2CCc3ccccc32)NC(=O)NC1c1cccc([N+](=O)[O-])c1` (stereo not drawn), the “activity change, negative = inhibition” value is -21.3%.

As to `CC(C)(C)OC(=O)C[C@@H]1C/C=C\C[C@@H](CC(=O)N[C@H](CO)Cc2ccccc2)C(=O)NC[C@@H](c2ccccc2)OC1=O`, the “activity change, negative = inhibition” value is 8.52%.

Take `COc1ccc(CCN2CC(C(=O)OCC(=O)NCc3ccccc3Cl)CC2=O)cc1OC` (stereo not drawn): the “activity change, negative = inhibition” value is 4.36%.

Consider `CCOc1ccc(N2C(=O)CC(N(O)c3ccccc3)C2=O)cc1` (stereo not drawn), for which the “activity change, negative = inhibition” value was 10.4%.

As for `COc1ccc(-c2noc(CCC(=O)N3CCN(c4cccc(C)c4)CC3)n2)cc1`, the “activity change, negative = inhibition” value was -21.2%.

For the compound `CCCCCCC1(C)NC(c2ccc3c(c2)OCO3)=CC(c2ccccc2O)N1` (stereo not drawn), the “activity change, negative = inhibition” value is 2.14%.

Take `CC1=CC(C)(C)N(C(=O)CSc2nccn2C)c2cc(C)ccc21`: the “activity change, negative = inhibition” value is 0.891%.

On to `COC(=O)c1c(NC(=O)c2ccc(Cl)c(Cl)c2)sc2c1CCCC2`, for which the “activity change, negative = inhibition” value is 11.6%.

As to `Cc1ccccc1C(=O)O`, the “activity change, negative = inhibition” value is -0.366%.

`Cc1cc(C(=O)NC2CCCc3c2cnn3-c2cccc(C)c2C)c(C)o1` (stereo not drawn): the Potency was 3.66 µM (active).

With `O/N=C(\C[n+]1ccccc1)c1ccc(Br)cc1`, the Potency is 3.66 µM (active).

On to `CN(C)CCCN(C(=O)c1ccc(S(=O)(=O)N2CCCCCC2)cc1)c1nc2cc3c(cc2s1)OCCO3`, for which the “activity change, negative = inhibition” value was 18.3%.

On to `COc1ccc(C(=O)NC(=S)NNC(=O)c2c(-c3ccccc3)noc2C)cc1`, for which the Potency was 23.1 µM (active).

Regarding `N#CN1CCC(NS(=O)(=O)c2cccc(F)c2)C1` (stereo not drawn), the “activity change, negative = inhibition” value is 14.3%.

For `COc1cccc(Cn2c(SCc3ccc(C(=O)N4CCCCC4)cc3)nc3ccncc32)c1`, the Potency was 18.4 µM (active).

In the case of `O=C1c2ccccc2C2=Nc3ccccc3SC(c3ccccc3F)C12` (stereo not drawn), the Potency is 23.1 µM (active).

As for `Cc1c(Cl)cccc1NC(=O)Cn1cc(C(=O)c2cccs2)c2ccccc21`, the Potency was 6.51 µM (active).

Regarding `CCOc1ccc(C(=O)c2cn(Cc3ccccc3OC)c3ccc(F)cc3c2=O)cc1`, the “activity change, negative = inhibition” value was -6.53%.

As for `CCOc1ccc(NC(=O)CCC(=O)N/N=C/c2ccc([N+](=O)[O-])s2)cc1`, the “activity change, negative = inhibition” value was -11.9%.

As to `CCOc1ccc(-c2cc3nc(C4CCN(C(=O)OC(C)(C)C)CC4)c(C(=O)Nc4cccc(CC)c4)cn3n2)cc1`, the “activity change, negative = inhibition” value was 12.9%.

With `C[C@@H]1NS(=O)(=O)c2cc(Cl)ccc2O[C@@H]1c1ccccc1`, the “activity change, negative = inhibition” value is -9.06%.

Take `COc1ccc(CNC(=O)COC(=O)c2ccc(C)c(S(=O)(=O)N3CCOCC3)c2)cc1OC`: the “activity change, negative = inhibition” value was -8.32%.

As for `Cc1ccc(S(=O)(=O)NC(=O)Nc2nc(-c3ccc(F)c(F)c3)cs2)cc1`, the “activity change, negative = inhibition” value was 5.15%.

Turning to `CC(=O)OCC1(O)CC23CCC4c5ccoc5CCC4(C)C2CCC1C3` (stereo not drawn), the “activity change, negative = inhibition” value is -16.8%.

As to `O=C(NCc1ccccc1CN1CCCC1)c1cccc(S(=O)(=O)Nc2ccc(F)cc2)c1`, the “activity change, negative = inhibition” value was 1.66%.

For `COc1cc(Cl)ccc1Nc1ncc(C(=O)N2CCN(c3ccccc3OC)CC2)c2ccccc12`, the activity change, negative = inhibition was 1.91% [at 9.27 µM].

Regarding `Cc1ccc(-c2nn(C(C)(C)C)c3ncnc(N)c23)cc1`, the Potency is 18.4 µM (active).

As to `Cc1cc(NC(=O)CSc2nnnn2-c2ccc(F)cc2)no1`, the “activity change, negative = inhibition” value was 6.18%.

`O=C(Nc1ccccc1)Oc1cccc2cccnc12`: the “activity change, negative = inhibition” value is 5.41%.

On to `Cc1ccc(N=C2NC(=O)/C(=C/C=C/c3ccco3)S2)cc1C`, for which the “activity change, negative = inhibition” value is -21.9%.

For `CCOC(=O)N1CCN(C(=O)c2ccc(S(=O)(=O)Nc3cccc(C(F)(F)F)c3)cc2)CC1`, the Potency was 18.4 µM (active).

Consider `Cn1c(=O)c2c(-c3ccccc3Br)n(Cc3ccccc3)cc2n(C)c1=O`, for which the “activity change, negative = inhibition” value was -16.6%.

As to `COc1ccc(CCNc2nc(-c3ccc(Cl)cc3)cc(C(F)(F)F)n2)cc1OC`, the activity change, negative = inhibition is -14.7% [at 9.27 µM].

As to `COCCNC(=O)Cn1cc(C(=O)c2cccs2)c2ccccc21`, the “activity change, negative = inhibition” value was 3.92%.

In the case of `COc1ccc(Cl)cc1-n1c(C)cc(C(=O)OCC(=O)N2CC(=O)Nc3ccccc32)c1C`, the Potency was 18.4 µM (active).

Take `COc1cc(OC)cc(C(=O)Nc2c(C(=O)Nc3ccc(F)cc3)oc3ccccc23)c1`: the “activity change, negative = inhibition” value is -7.58%.

Take `Cc1cccc(Nc2nc(C)nc(N)c2S(=O)(=O)c2ccccc2)c1`: the “activity change, negative = inhibition” value was -16%.
